Screening results from PubChem.
An excerpt weighted towards active compounds, which were near 4.6% of everything screened.
USP10 block: blocks human USP10 ubiquitin-rhodamine cleavage. purified USP10, Ub-rhodamine fluorescence, 60 min. 1.1% of 47,000 active. inhibition, % at 20 µM. Q14694
USP7 inh: blocks human USP7 ubiquitin-rhodamine cleavage; purified USP7, Ub-rhodamine cleavage fluorescence; 0.3% of 47,000 active; Q93009; AID 1645854; inhibition, % at 20 µM
UCHL1 inh: inhibitors of human UCHL1 deubiquitinase; purified UCHL1, Ub-rhodamine cleavage fluorescence; inhibition, % at 20 µM; 0.2% of 47,000 active
USP8 block: inhibitors of human USP8 deubiquitinase. P40818. purified USP8, Ub-rhodamine cleavage fluorescence, 30 min. inhibition, % at 20 µM. 4.2% of 47,000 active. AID 1645853
* marks the source's active call; other numbers are inactive results. Cut-off read from the data, not from the text of the source: active = inhibition above about 30%; inactive = the rest.

SMILES	USP10 block	USP7 inh	UCHL1 inh	USP8 block
Cc1nc(SCC(=O)Nc2cc(Cl)ccc2C)c2oc3ccccc3c2n1	3	12	3	32*
O=C(CCCC(=O)c1ccccc1)Nc1ccc2c(c1)CCC2	4	-24	4	-43
CC(=O)Oc1cn(C(C)c2ccccc2)c2nc(C)n3c4ccccc4nc3c12 (stereo not drawn)	-11	-17	-16	-24
CCN1CCN(C(=O)c2cc3occc3c(Nc3ccc(OC)cc3)n2)CC1	2	0	-3	-2
O=C(Nc1ccccc1F)N1CCN(Cc2nnnn2-c2ccc(F)cc2)CC1	-1	0	-2	2
COc1ccc(N2CCN(C3=NC(CC(=O)Nc4ccccc4)C(=O)N3)CC2)cc1 (stereo not drawn)	-1	3	1	36*
COc1cccc(NC(=O)N2CCC3(CC2)C(=O)Nc2ccccc23)c1	2	-1	0	-40
CC(C)CCNC(=O)c1cccc(-c2cnc(NC3CCCCC3)nc2)c1	2	6	5	20
O=C(Nc1ccccc1)C1COc2ccccc2C1 (stereo not drawn)	3	0	-3	0
Cc1ccc(Nc2nccc(C3CN(c4ncccn4)C3)n2)nc1	-3	-1	-3	1
CC1CCCCN1c1nc(F)c2c(c1F)S(=O)(=O)CCN2Cc1cccnc1 (stereo not drawn)	-5	-5	1	70*
CCc1cc(=O)[nH]c(NC2CCN(C3CCCCC3)CC2)n1	-1	3	2	-4
COc1cc(C(=O)Nc2cc(-c3ccc(F)c(F)c3)no2)cc(OC)c1OC	0	0	-2	43*
CC(Oc1ccccc1Cl)C(=O)Nc1ccc2nsnc2c1 (stereo not drawn)	3	-10	7	36*
COC(=O)c1ccc2c(=O)n(CCCCCC(=O)NCc3cccc(Cl)c3)c(=O)[nH]c2c1	39*	12	-3	65*
Cc1ccc(Cl)cc1NC(=O)c1cc(-c2ccccn2)n[nH]1	23	17	2	19
N#C/C(=C/c1ccc(OCc2cccc(C(=O)O)c2)cc1)c1ccccc1	23	1	-2	2
CCn1c(-c2ccc([N+](=O)[O-])cc2)csc1=Nc1cc(C)ccn1	-8	-18	-44	-19
O=C(Cn1c(=O)n(Cc2ccco2)c(=O)c2ccc(C(=O)NC3CCCC3)cc21)NCc1ccco1	20	-2	6	45*
COc1ccccc1CN1C[C@H]2NC(=O)c3ccccc3C(=O)[C@@]2(C)C1	0	-4	0	3
Cc1ccc2c(=O)c3c([nH]c2c1C)CCN(CC(=O)NCc1ccc2c(c1)OCO2)C3	-3	-35	-21	19
O=C(O)C1C(C(=O)Nc2ccccc2)C2(c3ccccc3)C(=O)C1(c1ccccc1)C(c1ccccc1)=C2c1ccccc1 (stereo not drawn)	69*	66*	7	51*
O=C(NC1(O)C(=O)c2ccccc2C1=O)c1cccc2c1-c1ccccc1C2=O	9	-64	22	95*
Cc1ccc(C(C(=O)NCc2ccc3c(c2)OCO3)N(C(=O)c2ccc3c(c2)OCCO3)C2CCCC2)cc1 (stereo not drawn)	-7	9	1	47*
COc1cc(NS(=O)(=O)c2ccc(NC(=O)COc3ccc(C)cc3Br)cc2)nc(OC)n1	38*	-42	0	3
SMILES	USP10 block	USP7 inh	UCHL1 inh	USP8 block
Cc1nc2ccccc2c2oc(C(=O)Nc3ccc4c(c3)OCCO4)cc12	-3	10	2	52*
COc1cc(OC)c(NC(=O)c2cc(-c3ccccn3)n[nH]2)cc1Cl	40*	22	6	89*
CC(C)n1nnc2cc(C(=O)N(C)CC(=O)Nc3ccc(F)cc3F)ccc21	0	11	7	4
CNC(=O)Cc1ccc(NC(=O)/C=C/c2cn(-c3ccccc3)nc2-c2ccc(F)cc2)cc1	10	7	1	34*
COc1cc2c(c(OC)c1OC)-c1ccc(N3CCN(c4cccc(Cl)c4)CC3)c(=O)cc1[C@@H](NC(C)=O)CC2	-1	8	6	55*
C[C@]1(CO)[C@H]2CC[C@@]34C=C[C@@](CO)(CC[C@H]3[C@]2(C)CC[C@H]1O)C4	1	3	2	5
O=[N+]([O-])c1ccc(C(O)CN2CCN(Cc3ccccc3)CC2)cc1 (stereo not drawn)	1	0	79*	-97
CCCCOc1ccc(-c2nc(-c3ccccc3)c3ccccn23)cc1	-5	6	5	27
Cc1ccc(Cn2cnc3c(nnn3-c3cccc(F)c3)c2=O)cc1	8	7	2	42*
O=S(=O)(c1cc(F)cc(F)c1)N1CCCN(c2cc(-c3ccccn3)[nH]n2)CC1	2	-1	-1	-191
Cc1c(C)n(-c2ccccc2)c2ncn(CC(=O)NCCCc3ccccc3)c(=O)c12	3	-7	-1	11
